Measured values from PubChem BioAssay (Tox21).
Results filed as inconclusive are left out. Activity calls are given as the source filed them. Unless noted, calls follow the shape of the dose curve; as a rule, active = well fitted curve in the direction sought with a large enough effect in the repeat runs; inconclusive = weak or mixed curves; inactive = no such curve, though single readings can be large; an effect the other way counts as inactive or inconclusive. Non-standard residues stand in square brackets, D forms with d. Residues, ends and D or L forms follow the SMILES beside them. pGlu = O=C1CC[C@@H](C(=O)O)N1; Thz = O=C(O)[C@@H]1CSCN1

What was measured:
[1] = qHTS assay to identify small molecule antagonists of the thyroid receptor (TR) signaling pathway - cell viability counter screen (AID 743064); also: nearly all actives have a fitted effect of over 50% in size; also: potency is read from the fitted curve at half-maximal effect
Outline: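 In rat pituitary GH3.TRE-Luc reporter cells co-exposed to compound and 1 nM T3 for 23.5 h, cytotoxicity was assessed with CellTiter-Fluor in the same wells, read by fluorescence.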

[2] = qHTS assay to identify small molecule antagonists of the thyroid receptor (TR) signaling pathway (AID 743065); also: nearly all actives have a fitted effect of over 55% in size; also: potency is read from the fitted curve at half-maximal effect
Outline: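 GH3.TRE-Luc rat pituitary cells carrying two TR response elements driving luciferase were plated for 4 h, given compound plus 1 nM T3 (final), and incubated 23.5 h at 37 C. ONE-Glo luminescence measured reporter inhibition; CellTiter-Fluor fluorescence tracked cytotoxicity.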

[3] = test system: thyroid hormone receptor (rat, GH3 cells); experiment: qHTS assay to identify small molecule agonists of the thyroid receptor (TR) signaling pathway (AID 743066; calls by dose curve)
[4] = qHTS assay to identify small molecule antagonists of the estrogen receptor alpha (ER-alpha) signaling pathway - cell viability counter screen (AID 743074; calls by dose curve;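 also: HEK293 cells carrying ER-alpha-UAS-bla reporter stimulated with 17beta-estradiol; nearly all actives have a fitted effect of over 45% in size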)
[5] = molecular target: Estrogen receptor (Homo sapiens) (UniProt P03372); experiment: qHTS assay to identify small molecule agonists of the estrogen receptor alpha (ER-alpha) signaling pathway (AID 743075; calls by dose curve;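 also: HEK293 GripTite cells with ER-alpha and UAS-driven beta-lactamase reporter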)
Chain of Estrogen receptor (Homo sapiens) (P03372 whole entry, looked up): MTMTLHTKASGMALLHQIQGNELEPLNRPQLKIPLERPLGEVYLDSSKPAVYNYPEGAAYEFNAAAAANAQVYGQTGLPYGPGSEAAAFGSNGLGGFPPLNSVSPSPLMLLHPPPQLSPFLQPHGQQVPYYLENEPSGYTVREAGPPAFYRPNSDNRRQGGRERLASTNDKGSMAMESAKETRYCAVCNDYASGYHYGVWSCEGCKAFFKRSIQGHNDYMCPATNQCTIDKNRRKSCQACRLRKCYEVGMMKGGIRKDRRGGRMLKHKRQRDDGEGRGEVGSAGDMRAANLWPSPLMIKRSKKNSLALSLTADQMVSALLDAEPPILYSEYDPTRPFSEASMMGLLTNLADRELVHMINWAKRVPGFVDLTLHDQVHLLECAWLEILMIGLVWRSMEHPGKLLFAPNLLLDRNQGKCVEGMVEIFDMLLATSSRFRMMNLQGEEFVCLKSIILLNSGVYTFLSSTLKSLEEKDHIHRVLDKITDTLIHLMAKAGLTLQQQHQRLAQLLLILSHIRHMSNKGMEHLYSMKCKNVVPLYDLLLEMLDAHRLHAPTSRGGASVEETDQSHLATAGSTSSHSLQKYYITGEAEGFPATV

[6] = molecular target: Estrogen receptor (Homo sapiens) (UniProt P03372); experiment: qHTS assay to identify small molecule agonists of the estrogen receptor alpha (ER-alpha) signaling pathway using the BG1 cell line (AID 743079); conditions: BG1Luc4E2 cells, ERE-luciferase agonist, 22 h; activation: at 70.3 µM (top of the series); also: nearly all actives have a fitted effect of over 20% in size
[7] = qHTS assay to identify small molecule antagonists of the estrogen receptor alpha (ER-alpha) signaling pathway using the BG1 cell line (AID 743080; calls by dose curve;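 also: BG1 cells stimulated with 17beta-estradiol alongside compound; nearly all actives have a fitted effect of over 25% in size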)
Outline: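 Endogenous full-length ER-alpha in BG1-Luc-4E2 cells drives a stably integrated 4×ERE luciferase gene; compounds were tested against 17beta-estradiol over 21.5 h, with luminescence and multiplexed viability fluorescence recorded.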

[8] = qHTS assay to identify small molecule antagonists of the estrogen receptor alpha (ER-alpha) signaling pathway using the BG1 cell line - cell viability counter screen (AID 743081);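 also: compound given together with 17beta-estradiol as the ER stimulus; nearly all actives have a fitted effect of over 45% in size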; also: potency is read from the fitted curve at half-maximal effect
Aromatase (Homo sapiens) = Aromatase (Homo sapiens) (UniProt P11511); experiment: qHTS assay to identify aromatase inhibitors (AID 743083); also: nearly all actives have a fitted effect of over 55% in size; also: potency is read from the fitted curve at half-maximal effect
Chain of Aromatase (Homo sapiens) (P11511 whole entry, looked up): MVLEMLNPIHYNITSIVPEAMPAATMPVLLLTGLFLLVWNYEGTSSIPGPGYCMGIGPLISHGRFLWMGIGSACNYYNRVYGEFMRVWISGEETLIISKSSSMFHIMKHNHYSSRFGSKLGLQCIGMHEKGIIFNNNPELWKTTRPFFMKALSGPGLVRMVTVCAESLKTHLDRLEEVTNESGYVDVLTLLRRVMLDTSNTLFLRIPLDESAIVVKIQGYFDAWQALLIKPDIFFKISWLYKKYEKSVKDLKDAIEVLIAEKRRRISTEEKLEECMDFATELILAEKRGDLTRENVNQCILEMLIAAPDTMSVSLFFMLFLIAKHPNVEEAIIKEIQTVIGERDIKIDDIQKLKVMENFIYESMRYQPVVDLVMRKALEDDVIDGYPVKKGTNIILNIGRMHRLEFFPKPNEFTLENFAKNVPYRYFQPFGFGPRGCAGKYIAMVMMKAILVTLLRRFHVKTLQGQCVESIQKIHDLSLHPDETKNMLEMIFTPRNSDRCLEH

[9] = qHTS assay to identify aromatase inhibitors - cell viability counter screen (AID 743084);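 also: cells stimulated with testosterone during compound exposure; nearly all actives have a fitted effect of over 55% in size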; also: potency is read from the fitted curve at half-maximal effect
[10] = molecular target: Aryl hydrocarbon receptor (Homo sapiens) (UniProt P35869); experiment: qHTS assay to identify small molecule that activate the aryl hydrocarbon receptor (AhR) signaling pathway (AID 743085);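 also: HG2L7.5c1 human HepG2 liver cells with stably integrated DRE-driven firefly reporter; nearly all actives have a fitted effect of over 15% in size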
Chain of Aryl hydrocarbon receptor (Homo sapiens) (P35869 whole entry, looked up): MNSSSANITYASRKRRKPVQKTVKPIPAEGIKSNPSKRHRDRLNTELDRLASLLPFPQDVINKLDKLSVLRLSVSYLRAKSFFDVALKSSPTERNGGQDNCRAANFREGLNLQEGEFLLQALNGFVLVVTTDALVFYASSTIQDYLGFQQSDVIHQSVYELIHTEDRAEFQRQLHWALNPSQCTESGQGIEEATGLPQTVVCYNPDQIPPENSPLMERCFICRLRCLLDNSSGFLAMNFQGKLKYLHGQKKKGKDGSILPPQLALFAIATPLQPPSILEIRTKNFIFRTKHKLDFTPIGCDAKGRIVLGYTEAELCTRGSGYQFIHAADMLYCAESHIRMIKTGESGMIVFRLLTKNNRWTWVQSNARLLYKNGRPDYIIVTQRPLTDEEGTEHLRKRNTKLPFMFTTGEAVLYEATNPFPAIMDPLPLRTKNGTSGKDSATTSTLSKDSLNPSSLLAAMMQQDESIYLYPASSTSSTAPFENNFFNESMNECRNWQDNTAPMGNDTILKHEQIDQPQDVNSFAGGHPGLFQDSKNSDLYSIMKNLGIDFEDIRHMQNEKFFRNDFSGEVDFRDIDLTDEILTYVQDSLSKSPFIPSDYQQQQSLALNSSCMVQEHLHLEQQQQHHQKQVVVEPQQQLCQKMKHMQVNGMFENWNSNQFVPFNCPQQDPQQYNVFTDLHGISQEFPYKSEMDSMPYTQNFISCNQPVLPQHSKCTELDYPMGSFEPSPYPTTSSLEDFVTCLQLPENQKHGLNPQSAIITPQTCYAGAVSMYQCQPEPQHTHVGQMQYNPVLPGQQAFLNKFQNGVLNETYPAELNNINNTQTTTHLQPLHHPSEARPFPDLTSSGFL
Outline: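 AhR agonist activity is inferred from enhanced light output of a DRE-controlled firefly luciferase reporter in HepG2 cells, measured with ONE-Glo following 24 h treatment at 37C.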

[11] = qHTS assay to identify small molecule that activate the aryl hydrocarbon receptor (AhR) signaling pathway - cell viability counter screen (AID 743086); also: nearly all actives have a fitted effect of over 45% in size; also: potency is read from the fitted curve at half-maximal effect
Outline: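 HepG2-AhR-luc (HG2L7.5c1) cells, 4000/well, were preincubated 5 h at 37C, exposed to compound in qHTS format for 24 hr at 37C, then given CellTiter-Fluor for 30 min; viability was read as fluorescence in the reporter wells.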

[12] = molecular target: Peroxisome proliferator-activated receptor gamma (Homo sapiens) (UniProt P37231); experiment: qHTS assay to identify small molecule agonists of the peroxisome proliferator-activated receptor gamma (PPARg) signaling pathway (AID 743094; active = well fitted activation curve with a large enough effect in the signal ratio in the repeat runs, not every such curve was filed as active; the % refers to the signal ratio)
Chain of Peroxisome proliferator-activated receptor gamma (Homo sapiens) (P37231 whole entry, looked up): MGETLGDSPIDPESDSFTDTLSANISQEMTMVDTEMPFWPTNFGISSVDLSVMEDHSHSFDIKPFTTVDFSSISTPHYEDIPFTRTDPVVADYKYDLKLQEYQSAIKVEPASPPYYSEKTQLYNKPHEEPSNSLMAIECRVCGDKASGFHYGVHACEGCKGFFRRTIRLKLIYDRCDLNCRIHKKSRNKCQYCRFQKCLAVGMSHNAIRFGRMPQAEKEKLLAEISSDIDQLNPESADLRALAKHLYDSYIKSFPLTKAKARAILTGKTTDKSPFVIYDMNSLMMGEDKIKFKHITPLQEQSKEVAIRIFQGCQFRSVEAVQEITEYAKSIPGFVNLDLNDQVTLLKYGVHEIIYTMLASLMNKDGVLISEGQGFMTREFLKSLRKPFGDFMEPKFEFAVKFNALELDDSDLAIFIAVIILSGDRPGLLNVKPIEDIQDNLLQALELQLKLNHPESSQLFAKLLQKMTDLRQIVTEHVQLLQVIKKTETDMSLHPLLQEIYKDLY
Outline: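 Beta-lactamase FRET fluorescence was the read-out after a 1 h room-temperature substrate step, following 17 h compound treatment at 37C of HEK293H cells expressing a UAS-driven bla reporter responsive to PPARg.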

[13] = qHTS assay to identify small molecule phospholipidosis (PLD) inducers (AID 1259344; active = well fitted curve in the direction sought with a large enough effect; an effect the other way counts as inactive or inconclusive)
Outline: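 HepG2 cells grown on collagen I take up LipidTOX Red while exposed to compound for 24 h; after fixation they are imaged at 20x and pit metrics are extracted.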

[14] = molecular target: Nuclear receptor subfamily 1 group I member 2 (Rattus norvegicus) (UniProt Q9R1A7); experiment: Rat pregnane X receptor (rPXR) activation by small molecules, qHTS assay (AID 1346983); conditions: rPXR luciferase reporter cells, One-Glo luminescence, 24 h; max activation: hits give high values; also: nearly all actives have a fitted effect of over 20% in size; also: potency is read from the fitted curve at half-maximal effect
Chain of Nuclear receptor subfamily 1 group I member 2 (Rattus norvegicus) (Q9R1A7 whole entry, looked up): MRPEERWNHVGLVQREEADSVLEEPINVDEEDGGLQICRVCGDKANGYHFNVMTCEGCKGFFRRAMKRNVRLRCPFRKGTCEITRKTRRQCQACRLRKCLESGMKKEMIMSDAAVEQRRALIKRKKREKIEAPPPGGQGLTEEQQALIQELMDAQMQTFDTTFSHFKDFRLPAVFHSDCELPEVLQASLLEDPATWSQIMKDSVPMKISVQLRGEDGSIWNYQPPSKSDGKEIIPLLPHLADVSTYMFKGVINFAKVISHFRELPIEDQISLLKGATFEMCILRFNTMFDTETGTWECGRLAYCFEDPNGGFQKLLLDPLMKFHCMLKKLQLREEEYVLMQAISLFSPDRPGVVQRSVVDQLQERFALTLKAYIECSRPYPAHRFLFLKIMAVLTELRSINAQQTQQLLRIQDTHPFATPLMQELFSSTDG
Outline: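 Cell-based rPXR luciferase reporter assay, 2,000 cells per well, rested 5hr at 37 C before compound addition in DMSO, then 24 hr at 37 C. One-Glo reagent was added and luminescence read after 30 min at room temperature.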

[15] = molecular target: Nuclear receptor subfamily 1 group I member 2 (Homo sapiens) (UniProt O75469); experiment: CYP3A4 induction through human pregnane X receptor (PXR) by small molecules, qHTS assay (AID 1346984); also: nearly all actives have a fitted effect of over 40% in size
Outline: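 Luminescence readout: luciferase signal after One-Glo (30 min, room temperature), following 3 h at 37C with 3uM final Luciferin-IPA P450 substrate. Cells were DPX-2 (HepG2, PXR/CYP3A4-luc co-transfected) dosed for 24 h.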

[16] = molecular target: Nuclear receptor subfamily 1 group I member 2 (Homo sapiens) (UniProt O75469); experiment: Human pregnane X receptor (PXR) activation by small molecules, qHTS assay (AID 1346985); also: nearly all actives have a fitted effect of over 40% in size; also: potency is read from the fitted curve at half-maximal effect
Outline: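 DPX-2 cells (HepG2 co-transfected with a PXR response element and a CYP3A4-promoter luciferase construct) were seeded at 2,000 per well, rested 5 hr at 37C, then exposed to DMSO-dissolved compounds for 24 hr. Activation was read as luciferase luminescence.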

[17] = molecular target: Estrogen receptor (Homo sapiens) (UniProt P03372); experiment: qHTS assay to identify small molecule antagonists of the estrogen receptor alpha (ER-alpha) signaling pathway (AID 743069; active = well fitted curve in the direction sought with a large enough effect in the signal ratio in the repeat runs, not every such curve was filed as active; the % refers to the signal ratio)
Outline: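 Estradiol-stimulated ER-alpha-UAS-bla HEK293 cells, 18 hr compound exposure at 37C. LiveBLAzer B/G substrate, 2 hr RT, fluorescence read.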
% is scaled to controls: 0 for no effect and ±100 for the full control effect.

CC(C)CCCC(C)NC(C)C (stereo not drawn)
inactive: Potency [1] | Potency [2] | Potency [3] | Potency [4] | Potency [5] | Potency [6] | Potency [7] | Potency [8] | Potency (Aromatase (Homo sapiens)) | Potency [9] | Potency [10] | Potency [11] | Potency [12] | Potency [13] | max activation [14] -0.288% | Potency [15] | Potency [16]

CC(C)[C@@H]1CC[C@@H](C)C[C@H]1OC(=O)c1ccccc1O
inactive: Potency [1] | Potency [2] | Potency [3] | Potency [17] | Potency [4] | Potency [5] | Potency [6] | Potency (Aromatase (Homo sapiens)) | Potency [9] | Potency [10] | Potency [11] | Potency [12] | Potency [13] | max activation [14] -0.772% | Potency [15] | Potency [16]

CN1CCN(C(c2ccccc2)c2ccc(Cl)cc2)CC1 (stereo not drawn)
active: Potency [1] 5.69 µM | Potency [2] 10.1 µM
inactive: Potency [3] | Potency [17] | Potency [4] | Potency [5] | Potency [6] | Potency [7] | Potency [8] | Potency (Aromatase (Homo sapiens)) | Potency [10] | Potency [12] | Potency [13] | max activation [14] -0.288% | Potency [15] | Potency [16]

CC(=O)OCC(=O)[C@@]12OC3(CCCC3)O[C@@H]1C[C@H]1[C@@H]3CCC4=CC(=O)C=C[C@]4(C)[C@@]3(F)[C@@H](O)C[C@@]12C
active: Potency [14] 25.1 µM | Potency [16] 14.1 µM
inactive: Potency [1] | Potency [2] | Potency [3] | Potency [17] | Potency [4] | Potency [5] | Potency (Aromatase (Homo sapiens)) | Potency [9] | Potency [10] | Potency [11] | Potency [12] | Potency [13] | Potency [15]

O=C1c2ccccc2C(=O)C1c1ccc(Cl)cc1
inactive: Potency [1] | Potency [2] | Potency [3] | Potency [17] | Potency [4] | Potency [5] | Potency [6] | Potency [7] | Potency (Aromatase (Homo sapiens)) | Potency [9] | Potency [11] | Potency [12] | Potency [13] | max activation [14] -2.83% | Potency [15] | Potency [16]

O=S(=O)(O)c1cc(O)c2c(N=Nc3ccc(Nc4ccccc4)c4c(S(=O)(=O)O)cccc34)cc(S(=O)(=O)O)cc2c1
active: Potency [1] 26.6 µM | Potency [2] 23.7 µM | Potency [8] 15 µM | Potency (Aromatase (Homo sapiens)) 23.7 µM | Potency [9] 16.8 µM | Potency [11] 11.9 µM
inactive: Potency [3] | Potency [17] | Potency [4] | Potency [5] | Potency [12] | Potency [13] | max activation [14] -12% | Potency [15] | Potency [16]

CCC(Cc1c(I)cc(I)c(O)c1I)C(=O)O (stereo not drawn)
inactive: Potency [1] | Potency [2] | Potency [3] | Potency [17] | Potency [4] | Potency [7] | Potency [8] | Potency (Aromatase (Homo sapiens)) | Potency [9] | Potency [11] | Potency [13] | max activation [14] -2.63% | Potency [15] | Potency [16]

O=C(O)CCC/C=C\C[C@@H]1[C@@H](/C=C/[C@@H](O)COc2cccc(C(F)(F)F)c2)[C@H](O)C[C@@H]1O
active: activation [6] 49.9%
inactive: Potency [1] | Potency [2] | Potency [3] | Potency [17] | Potency [4] | Potency [8] | Potency (Aromatase (Homo sapiens)) | Potency [9] | Potency [11] | Potency [12] | Potency [13] | max activation [14] -3.83% | Potency [15] | Potency [16]

NC(Cc1ccccc1)C(=O)O (stereo not drawn)
inactive: Potency [1] | Potency [2] | Potency [3] | Potency [17] | Potency [4] | Potency [5] | Potency [8] | Potency (Aromatase (Homo sapiens)) | Potency [9] | Potency [11] | Potency [12] | Potency [13] | max activation [14] 14.8% | Potency [15] | Potency [16]

O=c1oc2cc(O)ccc2s1
inactive: Potency [1] | Potency [2] | Potency [3] | Potency [4] | Potency [5] | Potency [6] | Potency [7] | Potency [8] | Potency (Aromatase (Homo sapiens)) | Potency [9] | Potency [10] | Potency [11] | Potency [12] | Potency [13] | max activation [14] -17.1% | Potency [15] | Potency [16]

O=C(OCc1ccccc1)c1cccnc1
inactive: Potency [1] | Potency [2] | Potency [3] | Potency [17] | Potency [5] | Potency [6] | Potency [7] | Potency [8] | Potency (Aromatase (Homo sapiens)) | Potency [9] | Potency [11] | Potency [12] | Potency [13] | max activation [14] 6.76% | Potency [15] | Potency [16]

COc1ccc(C(=O)CCC(=O)O)c2ccccc12
inactive: Potency [1] | Potency [2] | Potency [3] | Potency [4] | Potency [5] | Potency [6] | Potency [7] | Potency [8] | Potency (Aromatase (Homo sapiens)) | Potency [9] | Potency [10] | Potency [11] | Potency [13] | max activation [14] -4.04% | Potency [15] | Potency [16]

O=C(O)CCC/C=C\C[C@@H]1[C@@H](/C=C/[C@@H](O)COc2cccc(Cl)c2)[C@H](O)C[C@@H]1O
inactive: Potency [1] | Potency [2] | Potency [3] | Potency [17] | Potency [4] | Potency [5] | Potency [6] | Potency [8] | Potency (Aromatase (Homo sapiens)) | Potency [9] | Potency [10] | Potency [11] | Potency [12] | Potency [13] | max activation [14] -0.0632% | Potency [15] | Potency [16]

COc1ccc(/C=C/C(=O)OCCC(C)C)cc1
inactive: Potency [1] | Potency [2] | Potency [3] | Potency [17] | Potency [4] | Potency [5] | Potency [8] | Potency (Aromatase (Homo sapiens)) | Potency [9] | Potency [10] | Potency [11] | Potency [12] | Potency [13] | max activation [14] 9.31% | Potency [15] | Potency [16]

O=C1CC[C@@H](C(=O)N2CSC[C@H]2C(=O)O)N1 ([pGlu]-[Thz]-OH)
inactive: Potency [1] | Potency [2] | Potency [3] | Potency [4] | Potency [5] | Potency [6] | Potency [7] | Potency [8] | Potency (Aromatase (Homo sapiens)) | Potency [9] | Potency [10] | Potency [11] | Potency [12] | Potency [13] | max activation [14] 0.797% | Potency [15] | Potency [16]
